PubChem BioAssay
A number with no mark means an inactive call. Active and inactive are the calls of the source. Rule as the data show it: active = inhibition above about 36%; inactive = the rest.

Each molecule was assayed on transactivating tegument protein VP16 (Human herpesvirus 1) (assay: compounds suppressing VP16-driven luciferase signal – cell-based, luminescence, single concentration, counter-screen for SRC2 inhibitor project (AID 652007)). Conditions: cell-based VP16 transactivation luciferase reporter, at 8.9 µM, active compounds read high.

Question: `CC1CCCCC12NC(=O)N(CC(=O)Nc1ccc(OC(F)F)cc1)C2=O` (stereo not given) was tested. Which inhibition did it give?
Answer: -18.4%

Question: How did the inhibition turn out when `O=C(Nc1ccccc1)C1=C(c2ccccc2)S(=O)(=O)CCS1(=O)=O` was run?
Answer: 84.9% (active)

Question: For `COCCn1c(-c2ccc(Br)cc2)csc1=Nc1cccnc1`, which inhibition is on record?
Answer: 10.4%

Question: How did the inhibition turn out when `CC(C)c1ccc(/C=C/C(=O)N2CCCCCC2)cc1` was run?
Answer: -73.2%

Question: How did the inhibition turn out when `COc1cccc(NC(=O)N2CCc3nc(Nc4ccc(C(C)C)cc4)ncc3C2)c1` was run?
Answer: -73.3%

Question: How did the inhibition turn out when `COc1ccc(C(=O)NCCNc2nc3cc(C)cc(C)c3cc2C#N)c(OC)c1` was run?
Answer: 3.31%

Question: `Cc1cc(C(=O)C(C)OC(=O)c2ccc(NC(=O)CC#N)cc2)c(C)n1-c1ccccc1` (stereo not given) was tested. Which inhibition did it give?
Answer: -36%

Question: With `O=C(COC(=O)c1cccc(F)c1)Nc1cccc(S(=O)(=O)N2CCCCC2)c1` as the molecule, how does the inhibition read?
Answer: 1.01%

Question: `Cc1cnc(NC(=O)COc2ccccc2Cl)s1` was tested. Which inhibition did it give?
Answer: -10.5%

Question: `O=C(c1c(F)cccc1F)N1CCN(S(=O)(=O)c2ccc3c(c2)OCCO3)CC1` was tested. Which inhibition did it give?
Answer: -6.59%

Question: With `CCOC(=O)c1c(NC(=O)c2cnn3c2NC(c2cccc(OC)c2)CC3C(F)(F)F)sc2c1CCCC2` (stereo not given) as the molecule, how does the inhibition read?
Answer: 16.7%

Question: With `N#Cc1c(NC(=O)CSc2ncn[nH]2)sc2c1CCCC2` as the molecule, how does the inhibition read?
Answer: 84% (active)

Question: Which inhibition does the source give for `CCOC(=O)C1=C(COC(=O)CCOc2cc(C)ccc2C)NC(=O)NC1C` (stereo not given) here?
Answer: -6.92%

Question: `CCOC(=O)[C@H]1[C@H]2COc3ccc(Br)cc3[C@@H]2N2C(=O)CN(Cc3ccco3)C(=O)[C@@]12C` was tested. Which inhibition did it give?
Answer: 0.08%

Question: Which inhibition does the source give for `CSC1=C(C#N)C(c2ccc3c(c2)OCO3)C2=C(CCCC2=O)N1` (stereo not given) here?
Answer: 0.63%

Question: With `Nc1ccc(C(=O)n2c3ccccc3c3ccccc32)cc1` as the molecule, how does the inhibition read?
Answer: 20.2%

Question: Which inhibition does the source give for `O=C(NCCCN1CCOCC1)c1ccc(CNS(=O)(=O)c2ccc(Br)cc2)cc1` here?
Answer: -18.4%

Question: `Cc1ccc(S(=O)(=O)C[C@@H]2OC[C@H](C)N2S(=O)(=O)c2ccc(C)cc2)cc1` was tested. Which inhibition did it give?
Answer: 1.93%

Question: How did the inhibition turn out when `CN1CCC(=NNc2ncnc3sc4c(c23)CCCC4)CC1` was run?
Answer: -9.72%

Question: With `C=CCc1c(C)nc(SC(C)C)[nH]c1=O` as the molecule, how does the inhibition read?
Answer: 0.2%

Question: Which inhibition does the source give for `CCOn1c(=O)c[n+]([O-])c2ccccc21` here?
Answer: 9.21%

Question: How did the inhibition turn out when `O=S(=O)(c1ccccc1)N1CCC(O)(CSc2ccc(F)cc2)CC1` was run?
Answer: -1.83%

Question: Which inhibition does the source give for `Nc1ccc2oc(-c3cccc4ccccc34)nc2c1` here?
Answer: 38.3% (active)

Question: With `CSc1nnc(NC(=O)c2nc(S(=O)(=O)Cc3cccc(C)c3)ncc2Cl)s1` as the molecule, how does the inhibition read?
Answer: 41.9% (active)

Question: How did the inhibition turn out when `Cc1cc(C)nc(NC(=O)c2c(F)c(F)c(F)c(C(=O)Nc3cc(C)cc(C)n3)c2F)c1` was run?
Answer: 19.3%

Question: With `COc1ccc(CN2C[C@H](COCc3ccccc3)Oc3cccc(N4CCCC4)c3S2(=O)=O)cc1` as the molecule, how does the inhibition read?
Answer: -11%

Question: Which inhibition does the source give for `Cc1ccc(N(C(=O)CCl)C(C(=O)NC2CCCCC2)c2cccnc2)cc1C` (stereo not given) here?
Answer: 55.2% (active)

Question: `COC(=O)c1c(NC(=O)CCCC(=O)O)sc2c1CCCCC2` was tested. Which inhibition did it give?
Answer: 29.6%

Question: With `Cc1ccc(-c2noc(CCC(=O)NCCN3CCN(Cc4ccccc4)CC3)n2)cc1` as the molecule, how does the inhibition read?
Answer: 12.2%

Question: How did the inhibition turn out when `COc1cccc(/C=C2\SC(=S)N(CCCC(=O)N3CCCCC3CCO)C2=O)c1` (stereo not given) was run?
Answer: 51.2% (active)

Question: For `Cc1c(C=O)n(C)n(-c2ccccc2)c1=O`, which inhibition is on record?
Answer: -14.4%

Question: `COc1cc(NC(=O)c2cccs2)c(C(=O)OCC(=O)c2cc(C)n(-c3ccccc3)c2C)cc1OC` was tested. Which inhibition did it give?
Answer: 27.5%

Question: How did the inhibition turn out when `COc1cccc(NC(=O)Nc2nnc(CC(=O)NCc3ccccc3)s2)c1` was run?
Answer: -17.5%

Question: How did the inhibition turn out when `CC(C)c1ccccc1NC(=O)COC(=O)CCN1C(=O)/C(=C\C=C\c2ccccc2)SC1=S` was run?
Answer: 45.2% (active)

Question: `COc1ccc(-c2cc(C(=O)O)c(C)o2)cc1OC` was tested. Which inhibition did it give?
Answer: -74%

Question: `CCN(CC)S(=O)(=O)c1ccc(Cl)c(NC(=O)COc2ccc(OC)cc2[N+](=O)[O-])c1` was tested. Which inhibition did it give?
Answer: -24.3%

Question: Which inhibition does the source give for `CC(=O)N(CCc1ccccc1)c1ccc2c(c1)C1CC2CCN1C(=O)OCc1ccccc1` (stereo not given) here?
Answer: 17%

Question: For `Nc1nc(-c2ccccc2)c(N=Nc2cccnc2)s1`, which inhibition is on record?
Answer: 5.71%

Question: How did the inhibition turn out when `COc1ccccc1N(CC(=O)N/N=C(\C)c1ccccc1O)S(=O)(=O)c1ccc(C)cc1` was run?
Answer: 12.9%

Question: Which inhibition does the source give for `Cc1cc(N2CCOCC2)c2c(N)cc(C)c(C)c2n1` here?
Answer: -7.44%
